In PubChem BioAssay (NCI):
The panel holds about 83,000 compounds, 20% with a hit somewhere; the sample as a whole holds those more often.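 Testing used 96-well plates and a 48-hour single-concentration exposure. Example: -40 means 40% of the starting cells died.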 Unmarked numbers belong to inactive results. The source made the active and inactive calls. Rule for the calls: active = growth percent below 10; inactive = the rest.

Assays:
Test in all cases: NCI-60 one-dose screen, 48 h (100 = growth as untreated, 0 = no growth, -100 = all killed)
Details in all cases: 10 µM
K-562 leukemia = test system: K-562 leukemia
MALME-3M melanoma = test system: MALME-3M melanoma
MDA-MB-231 breast = test system: MDA-MB-231 breast
RXF 393 renal = test system: RXF 393 renal
SF-268 CNS = test system: SF-268 CNS
SF-295 CNS = test system: SF-295 CNS
SF-539 CNS = test system: SF-539 CNS
UACC-257 melanoma = test system: UACC-257 melanoma
M14 melanoma = test system: M14 melanoma
HCT-15 colon = test system: HCT-15 colon
SNB-75 CNS = test system: SNB-75 CNS
SNB-19 CNS = test system: SNB-19 CNS
PC-3 prostate = test system: PC-3 prostate
SK-MEL-5 melanoma = test system: SK-MEL-5 melanoma
UACC-62 melanoma = test system: UACC-62 melanoma
LOX IMVI melanoma = test system: LOX IMVI melanoma
SK-MEL-28 melanoma = test system: SK-MEL-28 melanoma
SK-MEL-2 melanoma = test system: SK-MEL-2 melanoma
U251 CNS = test system: U251 CNS
HT29 colon = test system: HT29 colon

| Compound | growth (K-562 leukemia) | growth (MALME-3M melanoma) | growth (MDA-MB-231 breast) | growth (RXF 393 renal) | growth (SF-268 CNS) | growth (SF-295 CNS) | growth (SF-539 CNS) | growth (UACC-257 melanoma) | growth (M14 melanoma) | growth (HCT-15 colon) | growth (SNB-75 CNS) | growth (SNB-19 CNS) | growth (PC-3 prostate) | growth (SK-MEL-5 melanoma) | growth (UACC-62 melanoma) | growth (LOX IMVI melanoma) | growth (SK-MEL-28 melanoma) | growth (SK-MEL-2 melanoma) | growth (U251 CNS) | growth (HT29 colon) |
| --- | --- | --- | --- | --- | --- | --- | --- | --- | --- | --- | --- | --- | --- | --- | --- | --- | --- | --- | --- | --- |
| O=C1/C(=C\c2ccc(Cl)cc2)CN(C(=S)Nc2ccccc2)C/C1=C\c1ccc(Cl)cc1 | 2.61% (active) | -39.9% (active) | -17.3% (active) | -88.6% (active) | -72.4% (active) | -53.3% (active) | -94.4% (active) | -55.4% (active) | -65.3% (active) | -34.7% (active) | -36.3% (active) | -72.9% (active) | -55.6% (active) | -73% (active) | -70.4% (active) | -80.1% (active) | -60.3% (active) | -28.4% (active) | – | – |
| Nc1c(C(=O)Nc2ccccc2Cl)sc2nc3c(cc12)C(=O)CCC3 | 24.9% | 38.5% | 70.3% | 61.7% | 95.7% | 14.7% | 69.9% | 42.9% | 50.2% | 32.8% | 52.4% | 51.1% | 37.1% | 32.5% | – | 55% | 57.7% | 35.4% | 73.3% | – |
| COc1cccc(NC(=O)c2sc3nc4c(cc3c2N)C(O)CCC4)c1 (stereo not drawn) | 7.8% (active) | 81.3% | 23.9% | -0.406% (active) | 30.6% | 5.44% (active) | -17.6% (active) | 55% | 11.8% | – | 44.6% | – | 25.4% | 25.1% | 48.9% | 25.8% | 56% | 49.5% | 10.6% | 4.69% (active) |
| COc1ccc(OC)c(NC(=O)c2sc3nc4c(cc3c2N)C(=O)CCC4)c1 | 61.7% | 86.4% | 86.9% | 85.4% | 110% | 80.9% | 97.3% | 93.5% | 93.9% | – | 87.2% | 82.2% | 80.4% | 66% | 75.3% | 90.8% | 83.7% | 94.1% | 94.5% | 106% |
| CCCCC/C=C/C(=O)CCc1ccc(O)c(OC)c1 | 59.9% | 23% | 79.3% | 74.6% | 86.9% | 96.4% | 90.1% | 91.9% | 80.7% | 88.2% | 63% | 87.1% | 55.8% | 97.7% | 83.1% | 23.7% | 95.8% | 121% | 79.6% | – |
| Cc1cn(C2CCCCO2)c(=O)nc1NO (stereo not drawn) | 101% | 137% | 106% | 119% | 103% | 106% | 96.1% | 106% | 113% | 100% | 99.3% | 105% | 104% | 108% | 104% | 110% | 116% | 120% | 112% | – |
| Cc1ccc(Nc2cc(C)nc(NCCCNc3ccnc4cc(Cl)ccc34)n2)cc1 | -55% (active) | -80.5% (active) | -92.4% (active) | -92.1% (active) | -85% (active) | -85.6% (active) | -96.9% (active) | – | -86% (active) | -71.7% (active) | -98.5% (active) | -24.9% (active) | -38.4% (active) | -100% (active) | -92.9% (active) | -82.7% (active) | -100% (active) | – | -99.2% (active) | -87.2% (active) |
| O=C1/C(=C\c2ccccc2)CN(C(=O)c2ccccc2)C/C1=C\c1ccccc1 | 2.41% (active) | -37.5% (active) | 7.59% (active) | -21.2% (active) | 23.6% | 15.7% | 69.4% | 4.53% (active) | -49.5% (active) | -18.6% (active) | 49.7% | 55.2% | 6.58% (active) | -22.8% (active) | -1.94% (active) | -80.3% (active) | -7.74% (active) | 58.6% | – | – |
| O=C(/C=C/c1cc2ccccc2[nH]c1=O)c1ccc2c(c1)OCO2 | 87.4% | 78% | 94% | 112% | 93.6% | 100% | 88.2% | 94.2% | 87.3% | – | 86.7% | 88.4% | 77.5% | 96% | 90.5% | 76.4% | 98.6% | – | 86.4% | 85.3% |
| COc1cc(-c2nn3c(/C=C4/C(=O)Nc5ccccc54)c(-c4ccc(C)cc4)nc3s2)cc(OC)c1OC | 55.7% | -23.8% (active) | 50.6% | 63.7% | 15.9% | 74.1% | 81.8% | 34.4% | 42.9% | – | 18.3% | 87.8% | 85.5% | 12.2% | 58.5% | 44.1% | 29.1% | – | – | 25.7% |
| O=C(Nc1cccc(-n2cc(-c3ccncc3)c(-c3ccc(O)c(Cl)c3)n2)c1)Nc1cccc(C(F)(F)F)c1 | 2.72% (active) | -24.1% (active) | -22.1% (active) | -11.7% (active) | 9.04% (active) | -12.6% (active) | -8.84% (active) | -19% (active) | -8.16% (active) | – | -0.929% (active) | 32.2% | -15.7% (active) | -49% (active) | -49.9% (active) | 1.13% (active) | -5.89% (active) | – | -70.8% (active) | 22% |
| Nc1nc(Nc2ccccc2)n[nH]1 | 98.6% | 98.5% | 105% | 104% | 112% | 98.1% | 94.2% | -7.13% (active) | 96.5% | – | 90.6% | 94.6% | 116% | 106% | 90.7% | 100% | 109% | 103% | 100% | 105% |
| COc1cc(-c2nc(-c3nnc(-c4ccccc4Cl)o3)c3ccccn23)cc(OC)c1OC | 65.8% | 119% | 90.7% | 90.8% | – | 77.9% | 88.3% | 91.4% | 112% | 73.3% | 79.4% | 101% | 74.2% | 80.2% | 69.8% | 77.9% | 94.6% | 79% | 96.9% | 91.4% |
| COc1cc(-c2nnc(-c3c(-c4ccc(F)cc4)nc4ccccn34)o2)cc(OC)c1OC | 98.8% | 105% | 64.6% | 66.9% | – | 74.6% | 26.4% | 92.1% | 104% | – | 2.43% (active) | 78.4% | 90.7% | 63.3% | 89.9% | 69.7% | 87.5% | 106% | – | 84.3% |
| COc1cc(Cc2cc(-c3ccc(Cl)cc3)n[nH]c2=O)ccc1O | 78.5% | 108% | 100% | – | 93.2% | 124% | 98.4% | 128% | 108% | 104% | 70.8% | 86.2% | 105% | 80.7% | 96.4% | 115% | 122% | – | 108% | 110% |
| CC(C)=CCc1cc(O)cc2c1OC(C=C(C)C)C1=C2C(=O)C2=C(NCCS2(=O)=O)C1=O (stereo not drawn) | 2.31% (active) | -92.9% (active) | -8.67% (active) | -2.85% (active) | -1.83% (active) | 45.9% | -50.5% (active) | – | -87.2% (active) | 28.4% | 18.5% | -44.5% (active) | 10% | -96.7% (active) | -18.9% (active) | -56.2% (active) | -33.4% (active) | -28.9% (active) | -85% (active) | -14.9% (active) |
| Nc1ccc2c(c1)C1(CCC2)NC(=O)NC1=O (stereo not drawn) | 95.8% | 101% | 101% | 96.1% | 100% | 108% | 93% | – | 100% | 92.7% | 90.2% | 96.6% | 92% | 98.6% | – | 97.7% | 113% | 99.7% | 91.5% | 104% |
| Cc1cc(N(CCCNc2ccnc3cc(Cl)ccc23)Cc2cccs2)nc(Cl)n1 | 0.837% (active) | 37.9% | 46.6% | 46.2% | 61.9% | 36% | 56.3% | – | 22.9% | 24.3% | 49.2% | 76.1% | 40.4% | -14.9% (active) | 47.5% | 8.99% (active) | 81.5% | 64.7% | 40% | 7.06% (active) |
| COc1ccc(-c2nnc(-c3c(-c4ccccc4)nc4ncccn34)o2)cc1OC | 88.8% | 121% | 91.3% | 98.3% | – | 101% | 94.5% | 96.7% | 119% | 100% | 74.1% | 100% | 97.9% | 95.4% | 102% | 102% | 112% | 96.3% | – | 102% |
| COc1cc(-c2nc(-c3nnc(-c4ccc(F)c(Cl)c4)o3)c3ccccn23)cc(OC)c1OC | 52.6% | 13.4% | 57.3% | 40.4% | – | 37.3% | 37% | 40.3% | 70% | 55.4% | 3.25% (active) | 4.53% (active) | 56.1% | 39.7% | – | 58.2% | 41.4% | 25.8% | 31.8% | 15.2% |
| COc1ccc2c(c1)/C(=C\c1c[nH]c3ccc(OC)cc13)C(=O)N2 | 11.6% | 91.8% | 42.3% | 60.5% | – | 74% | 74.2% | 68.1% | 29.8% | 31.6% | 46.7% | – | 60.6% | 46.3% | 39.3% | 35.9% | 71.7% | 33.4% | 56.2% | 24.9% |
